Our source for the inhibition values is ChEMBL document CHEMBL3433997, “St. Jude Leishmania screening dataset” (2016).

Molecules are shown by their SMILES.

The target in the first test is Solute carrier family 2, facilitated glucose transporter member 1 (Homo sapiens) (UniProt P11166). In words: ST_JUDE_LEISH: Cytotoxicity at 2uM final concentration against transgenic Leishmania Mexicana promastigotes LmGLUT1 that are glucose transport deficient and complemented with the human glucose transporter GLUT1. Activity is measured by DNA content using SYBR green in vitro. The format is functional.
Solute carrier family 2, facilitated glucose transporter member 1 (Homo sapiens), sequence (P11166 whole entry): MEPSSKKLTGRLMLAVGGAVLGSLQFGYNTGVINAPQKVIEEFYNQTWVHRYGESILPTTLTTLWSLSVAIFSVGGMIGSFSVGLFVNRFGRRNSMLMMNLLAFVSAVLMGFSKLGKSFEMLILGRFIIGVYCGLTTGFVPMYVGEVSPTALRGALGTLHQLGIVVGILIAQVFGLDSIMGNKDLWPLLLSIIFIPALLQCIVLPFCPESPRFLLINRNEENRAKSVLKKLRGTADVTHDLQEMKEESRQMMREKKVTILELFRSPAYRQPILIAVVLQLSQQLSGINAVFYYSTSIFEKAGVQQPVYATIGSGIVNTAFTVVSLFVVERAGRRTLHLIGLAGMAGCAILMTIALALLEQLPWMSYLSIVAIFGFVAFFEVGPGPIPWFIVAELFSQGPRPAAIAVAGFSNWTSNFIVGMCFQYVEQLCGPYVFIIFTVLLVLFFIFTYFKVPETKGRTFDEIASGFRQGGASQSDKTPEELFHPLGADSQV
As to `O=C(Nc1ccc2nc3n(c(=O)c2c1)CCCCC3)C(=O)N1CCC(Cc2ccccc2)CC1`, the inhibition was -0.67%.

In the case of `CC(C)CCN1CCC(Oc2ccc(NC(=O)c3cccs3)cc2Cl)C1` (stereo not given), the inhibition came to 10.2%.

As to `Cc1ccc2c(c1)NCC21CCN(C[C@@H](O)C2CCN(c3ccnc(Cl)c3)CC2)CC1C` (stereo not given in full), the inhibition was found to be 0.9%.

In the case of `Cc1ccc(Nc2nccc(NCC(O)c3ccc(C(F)(F)F)cc3)n2)cc1` (stereo not given), the inhibition came out at 10%.

As to `COc1cc(C(F)(F)F)cc2[nH]c(CNCCCNc3nc4ccccc4[nH]3)cc12`, the inhibition turned out to be 4.4%.

Turning to `CC(C)CC(=O)N1CCNC[C@@H]1C(=O)NCCSCc1c(F)cccc1Cl`, the inhibition is 3.36%.

Take `Cc1c(-c2ccc(C(=O)NC3CC(C)(C)NC(C)(C)C3)cc2)[nH]c2cc(Cl)c(Cl)cc12`: the inhibition stood at 10.9%.

In the case of `CCOC(=O)N1CCN(CCCCCNc2cc(C)nc(NC(=N)Nc3ccc(Cl)cc3)n2)CC1`, the inhibition turned out to be 6.99%.

As for `Cc1cccc2nc(-c3ccc(-c4ccc(NC(=O)NCc5ccc(F)cc5)cc4)cc3)[nH]c12`, the inhibition was 0.56%.

For `CC(C)(CNC(=O)[C@@H]1CCCN(CCOc2ccc(F)c(F)c2)C1)c1nc(-c2ccc(Cl)c(O)c2)c(-c2ccncc2)[nH]1`, the inhibition worked out at 0.3%.

For the compound `CCCCC(O)c1cc(O)c2c(c1)OC(C)(C)CC2C1=CCN(Cc2ccc3ccccc3c2)CC1` (stereo not given), the inhibition was -0.53%.

`COc1ccc(NS(=O)(=O)c2cc(NC(=O)Cn3ccccc3=O)ccc2N2CCCCC2)cc1`: the inhibition was found to be 2.57%.

Turning to `COc1ccc(C(C(=O)NC2CCN(C[C@H](O)c3ccnc4ccc(OC)cc34)CC2)N2CCN(c3ccc([N+](=O)[O-])cc3)CC2)cc1` (stereo not given in full), the inhibition amounted to 2.67%.

Take `O=C(/C=C/c1ccc(Cl)c(Cl)c1)N1CCC(CN2CCC(Cc3nc4ccccc4[nH]3)CC2)CC1`: the inhibition stood at 1.43%.

In the case of `O=C(Nc1ccc(C(F)(F)F)cc1)c1cccc(S(=O)(=O)NC2CCN(CC3CCCCC3)C2)c1` (stereo not given), the inhibition stood at 2.01%.

Consider `Cc1cnc(C(=O)Nc2cccc(-c3cccc(-c4nc5cccc(C)c5[nH]4)c3)c2)cn1`, for which the inhibition worked out at 4.11%.

`Cc1[nH]c(C)c(-c2csc3ccccc23)c(=O)c1Cl`: the inhibition is 5.32%.

Take `Cc1cc(C(=O)NC2CCN(Cc3ccccc3)CC2)ccc1-c1nc2ccc(C(F)(F)F)cc2[nH]1`: the inhibition turned out to be 3.67%.

As to `COCCNCc1cccc(-c2ccc3c(Nc4ccc(F)cc4Cl)ccnc3c2)c1`, the inhibition is -1.97%.

In the case of `Fc1ccc2[nH]cc(CCNCc3ccc(-c4cccc(-c5nc6ccccc6[nH]5)c4)cc3)c2c1`, the inhibition is 4.9%.

Regarding `COc1cccc(NC(=O)COc2ccc(C(=O)Nc3nc4ccccc4[nH]3)cc2)c1`, the inhibition was found to be 2.45%.

Turning to `COC(=O)Cn1c(C2CCN(CC3CCC(NC(=O)/C=C/c4ccc(Cl)c(Cl)c4)CC3)CC2)nc2ccccc21` (stereo not given), the inhibition came out at 1.86%.

Take `Cc1ccccc1C1CCN(c2ccc(C(=O)Nc3ccc(F)cc3)cn2)CC1`: the inhibition came to 4.93%.

In the case of `O=C(CCc1c[nH]cn1)Nc1cccc(-c2ccc(-c3nc4ccccc4[nH]3)s2)c1`, the inhibition stood at 2.18%.

As for `Cc1ccc(Nc2nc(N/N=C/c3ccccc3[N+](=O)[O-])nc(Nc3ccc([N+](=O)[O-])cc3)n2)cc1C`, the inhibition is 12.9%.

For `O=C(Nc1ccc(-c2cccc(-c3nc4cc(C(F)(F)F)ccc4[nH]3)c2)cc1)c1ccncc1`, the inhibition was 0.97%.

`Cc1nnc2c(NC(=O)NC3CCCC3)cc3cc(-c4ccc(CN5CCCCC5)cc4)ccc3n12`: the inhibition worked out at 1.79%.

`CN1CCC(C(=O)N(Cc2ccc(-c3ccc(CNCCc4ccc(S(C)(=O)=O)cc4)cn3)cc2)C2CCN(Cc3ccccc3)CC2)CC1`: the inhibition amounted to 3.07%.

In the case of `CCN(CC)CCN(Cc1ccc(-c2ccc(C(F)(F)F)cc2)cc1)C(=O)Cn1c(CCc2cccc(F)c2F)nc(=O)c2cccnc21`, the inhibition is 0.41%.

Regarding `Cc1[nH]n(-c2cccc(Cl)c2)c(=O)c1-c1ccc(Cl)cc1`, the inhibition was -3.78%.

Regarding `O=C(/C=C/c1ccc(CNCCN2CCOCC2)cc1)NCCc1ccccc1`, the inhibition was found to be 0.21%.

`Cc1nn(-c2ccccc2)c2c1C(c1ccc(C(C)C)cc1)N1C(=N2)N(Cc2ccccc2)c2ccccc21` (stereo not given): the inhibition is 4.28%.

In the case of `Cc1[nH]c(C)c(-c2ccc(Oc3ccc(F)cc3)cc2)c(=O)c1Br`, the inhibition stood at 4.89%.

For the compound `O=C(c1cccc(COc2ccc3c(c2)CCN(C2CCCC2)CC3)c1)N1CCN(c2ccncc2)CC1`, the inhibition is 8.85%.

Consider `CCC(NC[C@@H](O)[C@H](Cc1ccccc1)NC(=O)c1cc(C2CCCC2)cc(N2CCCC2=O)c1)c1cccc(Cl)c1` (stereo not given in full), for which the inhibition is 2.16%.

Turning to `Cc1cccc2nc(-c3ccc(-c4ccc(NC(=O)NCc5ccccc5)cc4)s3)[nH]c12`, the inhibition was determined as 3.85%.

Consider `N=C(N)NC(=O)Nc1cc(Cl)c(Cl)c(Cl)c1`, for which the inhibition is 2.56%.

Take `COc1ccc(NC(=O)CCNc2cc(C)nc(NCCc3ccc(F)cc3)n2)cc1`: the inhibition was -0.52%.

Take `CC(C)CCNc1nc(NCCCc2ccccc2)c2cc(O)ccc2n1`: the inhibition was determined as 24.8%.

With `CCNc1cc(-c2cccc(OC)c2)nc(Nc2ccc(F)cc2)n1`, the inhibition was found to be 7.43%.

The target of the next test is Hexose transporter 1 (Plasmodium falciparum) (UniProt O97467). In words: ST_JUDE_LEISH: Cytotoxicity at 2uM final concentration against transgenic Leishmania Mexicana promastigotes LmPfHT that are glucose transport deficient and complemented with the Plasmodium falciparum hexose transporter. Activity is measured by DNA content using SYBR green in vitro. Format: functional.
For the compound `O=C(Nc1ccc2nc3n(c(=O)c2c1)CCCCC3)C(=O)N1CCC(Cc2ccccc2)CC1`, the inhibition is 0.77%.

Take `CC(C)CCN1CCC(Oc2ccc(NC(=O)c3cccs3)cc2Cl)C1` (stereo not given): the inhibition was found to be 11.8%.

Consider `Cc1ccc2c(c1)NCC21CCN(C[C@@H](O)C2CCN(c3ccnc(Cl)c3)CC2)CC1C` (stereo not given in full), for which the inhibition is 3.08%.

Turning to `Cc1ccc(Nc2nccc(NCC(O)c3ccc(C(F)(F)F)cc3)n2)cc1` (stereo not given), the inhibition is 6.26%.

For the compound `COc1cc(C(F)(F)F)cc2[nH]c(CNCCCNc3nc4ccccc4[nH]3)cc12`, the inhibition came out at 6.5%.

With `CC(C)CC(=O)N1CCNC[C@@H]1C(=O)NCCSCc1c(F)cccc1Cl`, the inhibition came out at 5.07%.

With `Cc1c(-c2ccc(C(=O)NC3CC(C)(C)NC(C)(C)C3)cc2)[nH]c2cc(Cl)c(Cl)cc12`, the inhibition turned out to be 8.08%.

As for `CCOC(=O)N1CCN(CCCCCNc2cc(C)nc(NC(=N)Nc3ccc(Cl)cc3)n2)CC1`, the inhibition was 8.05%.

`Cc1cccc2nc(-c3ccc(-c4ccc(NC(=O)NCc5ccc(F)cc5)cc4)cc3)[nH]c12`: the inhibition was determined as 0.89%.

For `CC(C)(CNC(=O)[C@@H]1CCCN(CCOc2ccc(F)c(F)c2)C1)c1nc(-c2ccc(Cl)c(O)c2)c(-c2ccncc2)[nH]1`, the inhibition is -0.12%.

Take `CCCCC(O)c1cc(O)c2c(c1)OC(C)(C)CC2C1=CCN(Cc2ccc3ccccc3c2)CC1` (stereo not given): the inhibition was 1.5%.

As for `COc1ccc(NS(=O)(=O)c2cc(NC(=O)Cn3ccccc3=O)ccc2N2CCCCC2)cc1`, the inhibition came to 3.46%.

Regarding `COc1ccc(C(C(=O)NC2CCN(C[C@H](O)c3ccnc4ccc(OC)cc34)CC2)N2CCN(c3ccc([N+](=O)[O-])cc3)CC2)cc1` (stereo not given in full), the inhibition came to 1.79%.

Take `O=C(/C=C/c1ccc(Cl)c(Cl)c1)N1CCC(CN2CCC(Cc3nc4ccccc4[nH]3)CC2)CC1`: the inhibition came to 1.29%.

For the compound `O=C(Nc1ccc(C(F)(F)F)cc1)c1cccc(S(=O)(=O)NC2CCN(CC3CCCCC3)C2)c1` (stereo not given), the inhibition was found to be 0.63%.

For the compound `Cc1cnc(C(=O)Nc2cccc(-c3cccc(-c4nc5cccc(C)c5[nH]4)c3)c2)cn1`, the inhibition is 2.89%.

Turning to `Cc1[nH]c(C)c(-c2csc3ccccc23)c(=O)c1Cl`, the inhibition stood at 5.33%.

As to `Cc1cc(C(=O)NC2CCN(Cc3ccccc3)CC2)ccc1-c1nc2ccc(C(F)(F)F)cc2[nH]1`, the inhibition came to 2.1%.

Regarding `COCCNCc1cccc(-c2ccc3c(Nc4ccc(F)cc4Cl)ccnc3c2)c1`, the inhibition worked out at 2.48%.

As for `Fc1ccc2[nH]cc(CCNCc3ccc(-c4cccc(-c5nc6ccccc6[nH]5)c4)cc3)c2c1`, the inhibition worked out at 4.54%.

Regarding `COc1cccc(NC(=O)COc2ccc(C(=O)Nc3nc4ccccc4[nH]3)cc2)c1`, the inhibition was determined as 2.07%.

Take `COC(=O)Cn1c(C2CCN(CC3CCC(NC(=O)/C=C/c4ccc(Cl)c(Cl)c4)CC3)CC2)nc2ccccc21` (stereo not given): the inhibition is 0.18%.

Regarding `Cc1ccccc1C1CCN(c2ccc(C(=O)Nc3ccc(F)cc3)cn2)CC1`, the inhibition was -0.36%.

Consider `O=C(CCc1c[nH]cn1)Nc1cccc(-c2ccc(-c3nc4ccccc4[nH]3)s2)c1`, for which the inhibition was 4.04%.

`Cc1ccc(Nc2nc(N/N=C/c3ccccc3[N+](=O)[O-])nc(Nc3ccc([N+](=O)[O-])cc3)n2)cc1C`: the inhibition was 8.51%.

Regarding `O=C(Nc1ccc(-c2cccc(-c3nc4cc(C(F)(F)F)ccc4[nH]3)c2)cc1)c1ccncc1`, the inhibition stood at 1.99%.

`Cc1nnc2c(NC(=O)NC3CCCC3)cc3cc(-c4ccc(CN5CCCCC5)cc4)ccc3n12`: the inhibition came out at 1.94%.

On to `CN1CCC(C(=O)N(Cc2ccc(-c3ccc(CNCCc4ccc(S(C)(=O)=O)cc4)cn3)cc2)C2CCN(Cc3ccccc3)CC2)CC1`, for which the inhibition was 2.62%.

For `CCN(CC)CCN(Cc1ccc(-c2ccc(C(F)(F)F)cc2)cc1)C(=O)Cn1c(CCc2cccc(F)c2F)nc(=O)c2cccnc21`, the inhibition was 2.07%.

As for `Cc1[nH]n(-c2cccc(Cl)c2)c(=O)c1-c1ccc(Cl)cc1`, the inhibition was -2.18%.

`O=C(/C=C/c1ccc(CNCCN2CCOCC2)cc1)NCCc1ccccc1`: the inhibition is -1%.

Take `Cc1nn(-c2ccccc2)c2c1C(c1ccc(C(C)C)cc1)N1C(=N2)N(Cc2ccccc2)c2ccccc21` (stereo not given): the inhibition worked out at 2.86%.

`Cc1[nH]c(C)c(-c2ccc(Oc3ccc(F)cc3)cc2)c(=O)c1Br`: the inhibition was 4.31%.

`O=C(c1cccc(COc2ccc3c(c2)CCN(C2CCCC2)CC3)c1)N1CCN(c2ccncc2)CC1`: the inhibition is 5.59%.

For `CCC(NC[C@@H](O)[C@H](Cc1ccccc1)NC(=O)c1cc(C2CCCC2)cc(N2CCCC2=O)c1)c1cccc(Cl)c1` (stereo not given in full), the inhibition came out at 2.04%.

Turning to `Cc1cccc2nc(-c3ccc(-c4ccc(NC(=O)NCc5ccccc5)cc4)s3)[nH]c12`, the inhibition turned out to be 4.61%.

As for `N=C(N)NC(=O)Nc1cc(Cl)c(Cl)c(Cl)c1`, the inhibition stood at 4%.

In the case of `COc1ccc(NC(=O)CCNc2cc(C)nc(NCCc3ccc(F)cc3)n2)cc1`, the inhibition was 0.39%.

Turning to `CC(C)CCNc1nc(NCCCc2ccccc2)c2cc(O)ccc2n1`, the inhibition was 18.8%.

For the compound `CCNc1cc(-c2cccc(OC)c2)nc(Nc2ccc(F)cc2)n1`, the inhibition worked out at 7.1%.

Usually inhibition stands for the drop in the measured response relative to a control, in per cent.
